The values below come from PubChem BioAssay (EPA / NIEHS).

By AC50 is commonly meant the concentration giving half of the maximal activity seen.

The nature of the assay: CEETOX_H295R_CORTIC_noMTC: CeeTox H295R High-throughput Steroidogenesis Assay for Corticosterone (CORTIC), maximum tolerated concentration (MTC) filtered results only (AID 2283917). The note with it: actives raise or lower the signal. An outline of the steps: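 H295R adrenal cells pre-stimulated 48 h with 10 uM forskolin, then exposed 48 h to chemical in 0.1% DMSO; corticosterone in medium quantified by HPLC-MS/MS, fitted bidirectionally versus DMSO without MTT-based concentration filtering.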

The structures appear in SMILES notation. Active and inactive are the calls of the source. How the source made its calls: active means hit-call score of the fitted dose curve at least 0.9, where 1 is the maximum; inactive means score below 0.9.

Consider `CC=Cc1ccc(OC)c(OC)c1`, for which the concentration at half-maximal activity (AC50) is 39.5 µM (active).

As to `COc1ccc(OC)c(N=Nc2c(O)ccc3ccccc23)c1`, the result was inactive.
